HCV inh: qHTS Assay for Inhibitors of Hepatitis C Virus (HCV); Huh7.5.1 HCVcc-Cre infection, luciferase reporter, 44 h; 3.4% of 340,000 active; Potency, µM (series often up to 41.8 µM), without a hit: top-dose activity change, negative = inhibition, usual class: inhibitors; note: potency is the fitted concentration of half-maximal effect
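Cells (1,000/well) were plated 4 h before compound, then infected with HCVcc-Cre virus (~0.5 moi). After 44 h further culture, infection was read as luciferase luminescence following a 15 min substrate incubation at room temperature.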
HCMV inh: qHTS Assay for inhibitors of the human cytomegalovirus (HCMV); HFF cells, HCMV-luciferase reporter, 72 h; stronger effect = lower value; activity change, negative = inhibition, % at 57.5 µM; 4.5% of 410,000 active; AID 1259415, 2018; in the data active = activity change below about -60%; inconclusive = no clear call, values can overlap the other calls; inactive = above about -39%
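Human foreskin fibroblasts infected with luciferase-reporter HCMV at MOI 1 PFU/cell, compounds at two doses. Luciferase measured 72 h post infection; normalized to buffer-only basal and Salinomycin (10uM) controls.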
FMDV inh: High Throughput Screening for Foot and Mouth Disease Virus Antivirals. FMDV antiviral cell-based qHTS. Potency, µM (series often up to 57.9 µM), for inactives: top-dose activity change, negative = inhibition, actives largely listed as inhibitors. 1.2% of 410,000 active; calls by dose curve; tested in HEK293T cells; note: read-out not given here; potency is the fitted concentration of half-maximal effect; nearly all actives have a fitted effect of over 45% in size
FBPA Giardia inh: qHTS Assay for Inhibitors of Fructose-1,6-bisphosphate Aldolase from Giardia Lamblia | A8B2U2 | AID 2451, 2010 | purified Giardia FBPA | Potency, µM (series often up to 59.6 µM), inactives show at the top dose activity, negative = inhibition, hits mostly inhibitors | 0.71% of 290,000 active; note: potency is the fitted concentration of half-maximal effect; nearly all actives have a fitted effect of over 55% in size
Target sequence (A8B2U2 whole entry, looked up): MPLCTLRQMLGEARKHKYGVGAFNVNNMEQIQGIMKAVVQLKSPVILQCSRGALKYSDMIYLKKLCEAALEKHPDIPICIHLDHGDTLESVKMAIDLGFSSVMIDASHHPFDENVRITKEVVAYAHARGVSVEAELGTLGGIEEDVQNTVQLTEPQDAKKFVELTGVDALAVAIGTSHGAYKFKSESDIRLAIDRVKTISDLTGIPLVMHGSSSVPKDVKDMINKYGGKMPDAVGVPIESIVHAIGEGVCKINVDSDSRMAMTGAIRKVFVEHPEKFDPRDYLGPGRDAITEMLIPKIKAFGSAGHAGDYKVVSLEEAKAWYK
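Giardia FBPA (40 nM reagent) was preincubated 10 min at RT with compound (up to 57.5 uM final), then substrate plus GAPDH/TPI/NAD/arsenate coupling system with diaphorase/resazurin was added; resorufin fluorescence (525/598 nm) was read after 20 min.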
Marburg entry inh: qHTS for inhibitors of binding or entry into cells for Marburg Virus; Marburg virus pseudotyped entry inhibition, cell reporter; AID 540276, 2011; 1.8% of 300,000 active; Potency, µM (doses to about 37.8 µM), for the others: top-dose activity change, negative = inhibition, most hits filed as inhibitors; calls by dose curve; tested in HEK293 cells; note: potency is the fitted concentration of half-maximal effect
Lassa entry inh: qHTS for Inhibitors of binding or entry into cells for Lassa Virus; Lassa virus pseudotype entry inhibition, cell reporter; Potency, µM (titrated, usually from 37.9 µM), inactives show at the highest dose activity change, negative = inhibition, actives largely listed as inhibitors; 1.2% of 300,000 active; AID 540256, 2011; calls by dose curve; tested in HEK293 cells; note: potency is the fitted concentration of half-maximal effect; nearly all actives have a fitted effect of over 50% in size
* hit, by the source's call; [ ] = dose if it differs, or a comment. Rows were chosen to be rich in hits. Some 8.3% of all compounds tested hit in one or more screens of this group. Unless noted, calls come from the whole dose curve; as a rule, active = well fitted curve in the direction sought with a large enough effect; inconclusive = small, poorly fitted or top-dose-only effect, or another doubt; inactive = no such curve, though single readings can be large; an effect the other way counts as inactive or inconclusive. % is set by controls: 0 for no effect and ±100 for the full control effect.

CCOC(=O)N1CCN(Cc2nc3cc(NC(=O)CC)ccc3n2C(C)C)CC1 was read as HCMV inh -9, FMDV inh inconclusive, Marburg entry inh -30%[46.1 µM] and Lassa entry inh -24%[46.1 µM].
Screening CCOC(=O)c1c(C)[nH]c(C=O)c1Cc1cccc(Cl)c1 returned HCV inh 20%, HCMV inh -36, FMDV inh 0%, FBPA Giardia inh -4%, Marburg entry inh inconclusive and Lassa entry inh 6.3µM*.
Screening O=C(Nc1cccnc1)c1ccc(-c2ccc(Cl)cc2)o1 returned HCV inh 2%, HCMV inh 35, FMDV inh 7%, FBPA Giardia inh -1%, Marburg entry inh -1%[46.1 µM] and Lassa entry inh 5%[46.1 µM].
Screening FC(F)(F)c1cccc(-c2cc(C3CCNCC3)[nH]n2)c1 returned HCV inh inconclusive, HCMV inh -72*, FMDV inh -14%, FBPA Giardia inh 5%, Marburg entry inh inconclusive and Lassa entry inh inconclusive.
Screening COc1cc2c(cc1OC)CSC1C(=O)N(C)C(SC2)C(=O)N1C returned Marburg entry inh -4%[14.2 µM].
`COc1cc(-c2ccccc2)nc(N)n1` gave HCV inh 3%, HCMV inh 71, FMDV inh 77%, FBPA Giardia inh 4%, Marburg entry inh inconclusive and Lassa entry inh 12µM*.
Screening COc1ccc(Cc2nc3c4c(ncn3n2)Oc2c(ccc3ccccc23)C4c2ccc(OC)c(OC)c2)cc1 (centres undefined) returned HCV inh inconclusive, HCMV inh inconclusive, FMDV inh -24%, FBPA Giardia inh 0%, Marburg entry inh inconclusive and Lassa entry inh inconclusive.
`COc1ccc(C(C)(C)C)cc1NC(=O)c1ccc[n+]([O-])c1` gave HCV inh 1%, HCMV inh 56, FMDV inh 3%, FBPA Giardia inh 2%, Marburg entry inh inconclusive and Lassa entry inh -4%[46.1 µM].
For CCCCN(CCCC)c1nc(-c2ccncc2)nc2ccccc12 the results were HCV inh 0%, HCMV inh -70*, FMDV inh 28µM* and FBPA Giardia inh -4%.
Screening Cc1cc(N2CCOCC2)ccc1/C=C1\NC(=O)N(Cc2ccccc2)C1=O returned HCV inh inconclusive, HCMV inh 9, FMDV inh -23% and FBPA Giardia inh -1%.
Screening CN(CC1CCCCC1)[C@@H]1CC[C@@]23CCCN2C(=O)CCC[C@H]3[C@H]1Cc1ccccc1 returned HCMV inh 27.
Screening c1ccc(-c2oc3ncnc(NCCCN4CCOCC4)c3c2-c2ccccc2)cc1 returned HCV inh 5.6µM*, HCMV inh -20, FMDV inh inconclusive, FBPA Giardia inh -1%, Marburg entry inh inconclusive and Lassa entry inh -1%.
For NCC[C@H]1CCC[C@H](CCN)N1 the results were Marburg entry inh -4%.
Screening COc1ccc2c(c1)c1c(c(=O)n(-c3ccccc3C)c(=O)n1CC(N)=O)n2C returned HCMV inh -28, FMDV inh -23% and Lassa entry inh 22%[46.1 µM].
For CCOc1cc(/C=N/O)ccc1OCc1ccc([N+](=O)[O-])cc1 the results were HCV inh inconclusive, HCMV inh -11, FMDV inh -6%, FBPA Giardia inh inconclusive, Marburg entry inh inconclusive and Lassa entry inh 1%.
`Cc1ccc(NC(=O)Nc2cccn(Cc3c(F)cccc3Cl)c2=O)cc1` gave HCV inh 11µM*, HCMV inh 33, FMDV inh 0% and FBPA Giardia inh -20%.
C=CC(C1=CC(=O)C(OC)=CC1=O)c1ccc(O)cc1 (centres undefined) was read as FMDV inh 13% and FBPA Giardia inh inconclusive.
`Cc1ccc(CNC(=O)c2ccc(N3CCCC3)c(NC(=O)Nc3ccc(C)cc3)c2)cc1` gave HCMV inh -74*, FMDV inh 21% and Lassa entry inh 1%[46.1 µM].
O=C(c1cccc(NS(=O)(=O)c2cccc(C(F)(F)F)c2)c1)N1CCOCC1 was read as HCV inh 23%, HCMV inh -62*, FMDV inh 17%, FBPA Giardia inh 7%, Marburg entry inh 8% and Lassa entry inh -2%.
COc1ccccc1NS(=O)(=O)c1cc(NC(=O)Cc2n[nH]c(=O)c3ccccc23)ccc1Cl was read as HCV inh 3.2µM*, HCMV inh 16, FMDV inh inconclusive, Marburg entry inh inconclusive and Lassa entry inh inconclusive.
`COc1ccc(/C=N/NC(=O)c2cccc(Br)c2)cc1Cn1cc(Cl)cn1` gave HCV inh inconclusive, HCMV inh -14, FMDV inh inconclusive, FBPA Giardia inh 4%, Marburg entry inh 7.1µM* and Lassa entry inh inconclusive.
For CC1CN(S(=O)(=O)c2ccc(NC(=O)c3cc(-c4ccccc4O)n[nH]3)cc2)CC(C)O1 (centres undefined) the results were HCV inh 8.9µM*, HCMV inh -98*, FMDV inh inconclusive, FBPA Giardia inh 16%, Marburg entry inh 12µM* and Lassa entry inh 21µM*.
CC(=O)c1ccc(NC(=O)c2sc(-n3nc(C)c(Cc4ccccc4)c3C)nc2C)cc1 was read as HCMV inh -1, FMDV inh inconclusive, Marburg entry inh 19%[46.1 µM] and Lassa entry inh -2%[46.1 µM].
Screening O=C(Nc1ccc2nc(N3CCOCC3)sc2c1)c1ccccc1 returned HCV inh inconclusive, HCMV inh 13 and FMDV inh 24%.
Screening CC(C)(C)OC(=O)COc1cc(OCC(=O)OC(C)(C)C)c2c(=O)cc(-c3ccccc3)oc2c1 returned HCV inh 10µM*, HCMV inh -26, FMDV inh inconclusive, FBPA Giardia inh 10%, Marburg entry inh inconclusive and Lassa entry inh inconclusive.
`CCCCCCCCCn1c2c(c(=N)c3c1CCC3)CCC2` gave HCV inh 0.89µM*, FMDV inh 5.6µM*, FBPA Giardia inh 3%, Marburg entry inh inconclusive and Lassa entry inh 1.4µM*.
